Measurements taken from publication PMC12864922, “TDP-43 directly inhibits mRNA accumulation in neurites through modulation of mRNA stability”.
Whole data set: some 9,900 sequences, median “r (bound/input frequency ratio)” near 0.7, cut for the highest 2% near 6.5. The list comes from a sample in which the highest values are over-represented; it also holds similar and randomly drawn sequences.

B1: ENSMUSG00000061578.90|Ksr2|236:240 (ssRNA)
RNA: GGGAGUUCUACAGUCCGACGAUCGCUUCGAUAUCCGCAUGCUAUCUGAUUUUAGAGGUCCCAUUCCAAGAUGGAAGUCACCGGUUGCCGCUGAGCACACAAUUCUGAAGGACAGUAGGCAGUCCUGCAGGUCUUUUUUAGCACAGGGCCUCUCUGGGGACCAGUCCCUGGCCUUCACCCUUCUCCCAUUUUGUAAGAACACUGUUCUAACUCACCUCAUGCCCACGCUACCCUGGGCAACUGGAGAACACCAUAGCGUUUCAGCUGAUGUGACAUUUGCACACACCUUUACCAGUUCACCAUCCUCUUGCGGUCGCACUAGUGUGGAAUUCUCGGGUGUCAAGG
B2: ENSMUSG00000090935.515|Synj2bp (ssRNA)
RNA: GGGAGUUCUACAGUCCGACGAUCGCUUCGAUAUCCGCAUGCUAUGGAGGCCCAGUGUCUGCUACCCUUCUUGUAUCUGAUGGCAUGGGUAACAGCUCUGCCAUGGGCCUGCUUACUUCUAGUAUUCACCUCAGGGCUUGGAAAUUGGUUUUGAAAGGCUUUUAGACAUAGAAAGUAAAACUAAUGGCAAGGAGGAUAAAACACUGUUGUGUGUUGUAUUGUUGAUCUAAAUAAAAAAUAUCAUUGGUAGAAGUUUUACUUUGGUUGAUAAGGAUUCUGAUAACAUUUGGGUCUCCUUAGGAAACUCUUGCGGUCGCACUAGUGUGGAAUUCUCGGGUGUCAAGG
B3: ENSMUSG00000031028.314|Tub|85:89 (ssRNA)
RNA: GGGAGUUCUACAGUCCGACGAUCGCUUCGAUAUCCGCAUGCUAUUUCUAGAGGGCAGUAGGACUUCCAUGCUGGGGCUGGCCUAUCUCCUGAUGAAAGAUUACAGUGCCAUCUCCUUCCCAUAGUUCACACACUGCCCUCCCUCCCUGACUUUAUAGGGAGAAAUCUCCUGACAUUAGAGGUGAUAGAAACCAGAGCUUUAGUCUAGUCAGGCUGUUUCUCUGGGUUGACAAGUUUAAGGUUGAACAGGCUGAUUUCUGGAAUCUCAUGAGUGGAGGGGACCCUGGUGGUUAAGAGCGGAACUCUCUUGCGGUCGCACUAGUGUGGAAUUCUCGGGUGUCAAGG
B4: ENSMUSG00000029636.408|Wasf3 (ssRNA)
RNA: GGGAGUUCUACAGUCCGACGAUCGCUUCGAUAUCCGCAUGCUAUAUUUUCUCAUAGUGUAAACUCAGGCAGAUGAAUAGCUGGAGAGUGGGUGGAUGGAUGGGUGAGUAUAUGGGUAGAUAAAUGGAUGAGUGGAUGGGUGGGUUAGGUGGGUAAGUAGCUAGGUGGAUGGGUGGGUGGAUACAUGGAUGAGUGGAUGGGUGGAUUGGUGGGUGAGUGGAUAGGUGAAUGGAUGAUAGGUGGUGGAUGGUUGAGUGGGUGGAUUCAUGAUGGAUGGAUGGAUGGAUGGAUGGAUGGAUGGAUGCUCUUGCGGUCGCACUAGUGUGGAAUUCUCGGGUGUCAAGG
B5: ENSMUSG00000029636.395|Wasf3|50:54 (ssRNA)
RNA: GGGAGUUCUACAGUCCGACGAUCGCUUCGAUAUCCGCAUGCUAAAUCUACAGAUCGCAAGGUUGUUUUAUAUUAUCCCCUUAUAGUGUUCCAACACAAUUGUAGCUGAGUUUCAGAUACGGUAUUUUCUCAUAGUGUAAACUCAGGCAGAUGAAUAGCUGGAGAGUGGGUGGAUGGAUGGGUGAGUAUAUGGGUAGAUAAAUGGAUGAGUGGAUGGGUGGGUUAGGUGGGUAAGUAGCUAGGUGGAUGGGUGGGUGGAUACAUGGAUGAGUGGAUGGGUGGAUUGGUGGGUGAGUGGAUAGGUCUCUUGCGGUCGCACUAGUGUGGAAUUCUCGGGUGUCAAGG
B6: ENSMUSG00000029636.415|Wasf3 (ssRNA)
RNA: GGGAGUUCUACAGUCCGACGAUCGCUUCGAUAUCCGCAUGCUAAGUGGGUGGAUGGAUGGGUGAGUAUAUGGGUAGAUAAAUGGAUGAGUGGAUGGGUGGGUUAGGUGGGUAAGUAGCUAGGUGGAUGGGUGGGUGGAUACAUGGAUGAGUGGAUGGGUGGAUUGGUGGGUGAGUGGAUAGGUGAAUGGAUGAUAGGUGGUGGAUGGUUGAGUGGGUGGAUUCAUGAUGGAUGGAUGGAUGGAUGGAUGGAUGGAUGGAUGGAUGAGUGGAUGGAUAAUAGGUUGAUGGGUGGAUAGGUAGAUCUCUUGCGGUCGCACUAGUGUGGAAUUCUCGGGUGUCAAGG
B7: ENSMUSG00000029636.411|Wasf3 (ssRNA)
RNA: GGGAGUUCUACAGUCCGACGAUCGCUUCGAUAUCCGCAUGCUAACUCAGGCAGAUGAAUAGCUGGAGAGUGGGUGGAUGGAUGGGUGAGUAUAUGGGUAGAUAAAUGGAUGAGUGGAUGGGUGGGUUAGGUGGGUAAGUAGCUAGGUGGAUGGGUGGGUGGAUACAUGGAUGAGUGGAUGGGUGGAUUGGUGGGUGAGUGGAUAGGUGAAUGGAUGAUAGGUGGUGGAUGGUUGAGUGGGUGGAUUCAUGAUGGAUGGAUGGAUGGAUGGAUGGAUGGAUGGAUGGAUGAGUGGAUGGAUAAUCUCUUGCGGUCGCACUAGUGUGGAAUUCUCGGGUGUCAAGG
B8: ENSMUSG00000029636.393|Wasf3|62:66 (ssRNA)
RNA: GGGAGUUCUACAGUCCGACGAUCGCUUCGAUAUCCGCAUGCUAAUGCUUAUACUUAAUCUACAGAUCGCAAGGUUGUUUUAUAUUAUCCCCUUAUAGUGUUCCAACACAAUUGUAGCUGAGUUUCAGAUACGGUAUUUUCUCAUAGUGUAAACUCAGGCAGAUGAAUAGCUGGAGAGUGGGUGGAUGGAUGGGUGAGUAUAUGGGUAGAUAAAUGGAUGAGUGGAUGGGUGGGUUAGGUGGGUAAGUAGCUAGGUGGAUGGGUGGGUGGAUACAUGGAUGAGUGGAUGGGUGGAUUGGUGGGUCUCUUGCGGUCGCACUAGUGUGGAAUUCUCGGGUGUCAAGG
B9: ENSMUSG00000029636.401|Wasf3|14:18 (ssRNA)
RNA: GGGAGUUCUACAGUCCGACGAUCGCUUCGAUAUCCGCAUGCUAUUAUAGUGUUCCAACACAAUUGUAGCUGAGUUUCAGAUACGGUAUUUUCUCAUAGUGUAAACUCAGGCAGAUGAAUAGCUGGAGAGUGGGUGGAUGGAUGGGUGAGUAUAUGGGUAGAUAAAUGGAUGAGUGGAUGGGUGGGUUAGGUGGGUAAGUAGCUAGGUGGAUGGGUGGGUGGAUACAUGGAUGAGUGGAUGGGUGGAUUGGUGGGUGAGUGGAUAGGUGAAUGGAUGAUAGGUGGUGGAUGGUUGAGUGGGUGGCUCUUGCGGUCGCACUAGUGUGGAAUUCUCGGGUGUCAAGG
B10: ENSMUSG00000029636.410|Wasf3 (ssRNA)
RNA: GGGAGUUCUACAGUCCGACGAUCGCUUCGAUAUCCGCAUGCUAGUGUAAACUCAGGCAGAUGAAUAGCUGGAGAGUGGGUGGAUGGAUGGGUGAGUAUAUGGGUAGAUAAAUGGAUGAGUGGAUGGGUGGGUUAGGUGGGUAAGUAGCUAGGUGGAUGGGUGGGUGGAUACAUGGAUGAGUGGAUGGGUGGAUUGGUGGGUGAGUGGAUAGGUGAAUGGAUGAUAGGUGGUGGAUGGUUGAGUGGGUGGAUUCAUGAUGGAUGGAUGGAUGGAUGGAUGGAUGGAUGGAUGGAUGAGUGGAUGCUCUUGCGGUCGCACUAGUGUGGAAUUCUCGGGUGUCAAGG
B11: ENSMUSG00000029636.397|Wasf3 (ssRNA)
RNA: GGGAGUUCUACAGUCCGACGAUCGCUUCGAUAUCCGCAUGCUAGCAAGGUUGUUUUAUAUUAUCCCCUUAUAGUGUUCCAUGUGUAUUGUAGCUGAGUUUCAGAUACGGUAUUUUCUCAUAGUGUAAACUCAGGCAGAUGAAUAGCUGGAGAGUGGGUGGAUGGAUGGGUGAGUAUAUGGGUAGAUAAAUGGAUGAGUGGAUGGGUGGGUUAGGUGGGUAAGUAGCUAGGUGGAUGGGUGGGUGGAUACAUGGAUGAGUGGAUGGGUGGAUUGGUGGGUGAGUGGAUAGGUGAAUGGAUGAUACUCUUGCGGUCGCACUAGUGUGGAAUUCUCGGGUGUCAAGG
B12: ENSMUSG00000029636.416|Wasf3 (ssRNA)
RNA: GGGAGUUCUACAGUCCGACGAUCGCUUCGAUAUCCGCAUGCUAUGGAUGGAUGGGUGAGUAUAUGGGUAGAUAAAUGGAUGAGUGGAUGGGUGGGUUAGGUGGGUAAGUAGCUAGGUGGAUGGGUGGGUGGAUACAUGGAUGAGUGGAUGGGUGGAUUGGUGGGUGAGUGGAUAGGUGAAUGGAUGAUAGGUGGUGGAUGGUUGAGUGGGUGGAUUCAUGAUGGAUGGAUGGAUGGAUGGAUGGAUGGAUGGAUGGAUGAGUGGAUGGAUAAUAGGUUGAUGGGUGGAUAGGUAGAUGAGUGACUCUUGCGGUCGCACUAGUGUGGAAUUCUCGGGUGUCAAGG
B13: ENSMUSG00000029636.403|Wasf3 (ssRNA)
RNA: GGGAGUUCUACAGUCCGACGAUCGCUUCGAUAUCCGCAUGCUAAUGUGUAUUGUAGCUGAGUUUCAGAUACGGUAUUUUCUCAUAGUGUAAACUCAGGCAGAUGAAUAGCUGGAGAGUGGGUGGAUGGAUGGGUGAGUAUAUGGGUAGAUAAAUGGAUGAGUGGAUGGGUGGGUUAGGUGGGUAAGUAGCUAGGUGGAUGGGUGGGUGGAUACAUGGAUGAGUGGAUGGGUGGAUUGGUGGGUGAGUGGAUAGGUGAAUGGAUGAUAGGUGGUGGAUGGUUGAGUGGGUGGAUUCAUGAUGGACUCUUGCGGUCGCACUAGUGUGGAAUUCUCGGGUGUCAAGG
B14: ENSMUSG00000029636.392|Wasf3|68:72 (ssRNA)
RNA: GGGAGUUCUACAGUCCGACGAUCGCUUCGAUAUCCGCAUGCUACAUUUCAUGCUUAUACUUAAUCUACAGAUCGCAAGGUUGUUUUAUAUUAUCCCCUUAUAGUGUUCCAACACAAUUGUAGCUGAGUUUCAGAUACGGUAUUUUCUCAUAGUGUAAACUCAGGCAGAUGAAUAGCUGGAGAGUGGGUGGAUGGAUGGGUGAGUAUAUGGGUAGAUAAAUGGAUGAGUGGAUGGGUGGGUUAGGUGGGUAAGUAGCUAGGUGGAUGGGUGGGUGGAUACAUGGAUGAGUGGAUGGGUGGAUUGCUCUUGCGGUCGCACUAGUGUGGAAUUCUCGGGUGUCAAGG
B15: ENSMUSG00000029636.407|Wasf3 (ssRNA)
RNA: GGGAGUUCUACAGUCCGACGAUCGCUUCGAUAUCCGCAUGCUAAUACGGUAUUUUCUCAUAGUGUAAACUCAGGCAGAUGAAUAGCUGGAGAGUGGGUGGAUGGAUGGGUGAGUAUAUGGGUAGAUAAAUGGAUGAGUGGAUGGGUGGGUUAGGUGGGUAAGUAGCUAGGUGGAUGGGUGGGUGGAUACAUGGAUGAGUGGAUGGGUGGAUUGGUGGGUGAGUGGAUAGGUGAAUGGAUGAUAGGUGGUGGAUGGUUGAGUGGGUGGAUUCAUGAUGGAUGGAUGGAUGGAUGGAUGGAUGGACUCUUGCGGUCGCACUAGUGUGGAAUUCUCGGGUGUCAAGG

molecular target: TDP-43 (Homo sapiens, UniProt Q13148 1-414); assay: RNA Bind-n-Seq with designed 260-mer pool; 25 mM Tris-HCl, 150 mM KCl, 3 mM MgCl2, BSA (printed 500 mg/mL), 20 units/mL SUPERase IN; pH not stated; 500 nM RNA pool, 1 h, 4 C; TDP-43 5, 50, 500 nM; high values mean tight binding; details: protein: recombinant; tags: SBP (GST cleaved off with PreScission; pGEX-GST-SBP)
How it was run: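 An in vitro-transcribed pool of 260-nt 3′ UTR oligos (500 nM) was incubated for 1 h at 4 °C with recombinant SBP-tagged TDP-43 at 5, 50 or 500 nM held on streptavidin beads. The buffer contained 25 mM Tris-HCl, 150 mM KCl, 3 mM MgCl2, BSA and SUPERase IN. Biotin-eluted bound RNA was sequenced, and binding, R, is each oligo's normalized read abundance in the bound sample over that in input.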

Sequence of TDP-43 (Q13148 whole entry): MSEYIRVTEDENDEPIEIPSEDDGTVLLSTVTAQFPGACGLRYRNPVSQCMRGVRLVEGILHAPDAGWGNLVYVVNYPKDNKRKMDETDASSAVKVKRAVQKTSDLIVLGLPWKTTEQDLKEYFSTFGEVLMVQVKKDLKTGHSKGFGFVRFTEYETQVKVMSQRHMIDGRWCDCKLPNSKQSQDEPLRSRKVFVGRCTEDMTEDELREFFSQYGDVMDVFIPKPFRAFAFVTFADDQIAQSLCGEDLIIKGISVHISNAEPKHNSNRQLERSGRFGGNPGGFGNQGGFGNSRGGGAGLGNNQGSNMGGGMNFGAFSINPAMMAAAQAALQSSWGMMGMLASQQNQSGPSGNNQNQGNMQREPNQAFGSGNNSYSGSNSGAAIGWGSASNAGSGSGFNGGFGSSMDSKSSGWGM

With B1 as the binder, how does the binding signal read?
The binding signal was 0.502 R (bound/input frequency ratio).

How did the binding signal turn out when B2 was run?
Its binding signal is 0.412 R (bound/input frequency ratio).

With B3 as the binder, how does the binding signal read?
The binding signal was 1.56 R (bound/input frequency ratio).

How did the binding signal turn out when B4 was run?
Its binding signal is 20.3 R (bound/input frequency ratio).

With B5 as the binder, how does the binding signal read?
The binding signal was 4.72 R (bound/input frequency ratio).

How did the binding signal turn out when B6 was run?
The binding signal was 2.19 R (bound/input frequency ratio).

Which binding signal does the source give for B7 here?
The binding signal was 7.25 R (bound/input frequency ratio).

With B8 as the binder, how does the binding signal read?
The binding signal was 6.94 R (bound/input frequency ratio).

B9 was tested. Which binding signal did it give?
Its binding signal is 4.07 R (bound/input frequency ratio).

B10 was tested. Which binding signal did it give?
Its binding signal is 2.97 R (bound/input frequency ratio).

B11 was tested. Which binding signal did it give?
Its binding signal is 4.09 R (bound/input frequency ratio).

Which binding signal does the source give for B12 here?
Its binding signal is 6.38 R (bound/input frequency ratio).

For B13, which binding signal is on record?
Its binding signal is 15.4 R (bound/input frequency ratio).

Which binding signal does the source give for B14 here?
Its binding signal is 4.14 R (bound/input frequency ratio).

B15 was tested. Which binding signal did it give?
The binding signal was 3.52 R (bound/input frequency ratio).
